According to the supplement of paper PMC4709259:
Where a name gives a salt, the structure may show the parent alone. ± gives the standard deviation.

Experiments:
[1] = tested on: Jurkat; test: mean cell size (FSC-A) relative to DMSO control (fraction of control); higher = larger cells; details: 48 h
How it was run: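 Jurkat cells seeded at 600 cells/µl were incubated 1 h, then exposed for 48h to the Enzo Screen-Well FDA Approved Drug Library v2.0 at 25µM in 0.9% (v/v) final DMSO. Drugs that cut counts below 20% of controls were diluted 10-fold and retested, down to 25nM. Cell count and mean cell size (forward scatter area) were read on an Accuri C6 flow cytometer, relative to solvent-only controls. Plates held 6-12 controls; values are means of 3 biological replicates.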

[2] = tested on: Jurkat; test: cell count relative to DMSO control (fraction of control); higher = more cells (less growth inhibition); details: 48 h

| SMILES | mean cell size [1] | cell count [2] |
| --- | --- | --- |
| CCCNC(C)C(=O)Nc1c(C)csc1C(=O)OC (stereo unspecified) [Articaine·HCl] (concentration: 25 µM) | 0.96 ± 0.028 | 0.738 ± 0.059 |
| C=CC[C@@H]1/C=C(\C)C[C@H](C)C[C@H](OC)[C@H]2O[C@@](O)(C(=O)C(=O)N3CCCC[C@H]3C(=O)O[C@H](/C(C)=C/[C@@H]3CC[C@@H](O)[C@H](OC)C3)[C@H](C)[C@@H](O)CC1=O)[C@H](C)C[C@@H]2OC [Tacrolimus (Fk506)] (concentration: 25 µM) | 0.83 ± 0.065 | 0.408 ± 0.045 |
| C=C[C@H]1CN2CC[C@H]1C[C@@H]2[C@@H](O)c1ccnc2ccc(OC)cc12 [Quinidine·HCl·H2O] (concentration: 25 µM) | 0.9234 ± 0.0047 | 0.665 ± 0.11 |
| NC(=O)c1cnccn1 [Pyrazinamide] (concentration: 25 µM) | 1 ± 0.031 | 0.808 ± 0.066 |
| CC(C)NCC(O)c1ccc(O)c(O)c1 (racemic) [(±) Isoproterenol·HCl] (concentration: 25 µM) | 0.981 ± 0.047 | 0.659 ± 0.0053 |
| Clc1ccc2c(c1)C(N1CCNCC1)=Nc1ccccc1O2 [Amoxapine] (concentration: 25 µM) | 1.03 ± 0.013 | 0.538 ± 0.073 |
| Cc1cn([C@H]2C[C@H](N=[N+]=[N-])[C@@H](CO)O2)c(=O)[nH]c1=O [Zidovudine (3'-Azido-3'-Deoxythymidine)] (concentration: 25 µM) | 1.03 ± 0.025 | 0.714 ± 0.027 |
| CC(=O)Nc1nnc(S(N)(=O)=O)s1 [Acetazolamide] (concentration: 25 µM) | 1.04 ± 0.061 | 0.755 ± 0.054 |
| NS(=O)(=O)c1cc2c(cc1C(F)(F)F)NCNS2(=O)=O [Hydroflumethiazide] (concentration: 25 µM) | 0.944 ± 0.048 | 0.681 ± 0.17 |
| Nc1nc(=O)c2c([nH]1)NCC(CNc1ccc(C(=O)N[C@@H](CCC(=O)O)C(=O)O)cc1)N2C=O (stereo partly specified) [Leucovorin Calcium Pentahydrate] (concentration: 25 µM) | 0.933 ± 0.041 | 1.05 ± 0.035 |
| O=C(O)c1ccc(-n2nc(-c3ccccc3O)nc2-c2ccccc2O)cc1 [Deferasirox] (concentration: 2.5 µM) | 1.07 ± 0.021 | 0.636 ± 0.039 |
| COc1cc2nc(N(C)CCCNC(=O)C3CCCO3)nc(N)c2cc1OC (stereo unspecified) [Alfuzosin] (concentration: 25 µM) | 0.952 ± 0.029 | 0.41 ± 0.14 |
| C=CC1=C(C(=O)O)N2C(=O)[C@@H](NC(=O)/C(=N\OCC(=O)O)c3csc(N)n3)[C@H]2SC1 [Cefixime] (concentration: 25 µM) | 0.977 ± 0.018 | 0.846 ± 0.069 |
| CC1=C(/C=C/C(C)=C/C=C/C(C)=C\C(=O)O)C(C)(C)CCC1 [Isotretinoin (13-Cis-Retinoic Acid)] (concentration: 25 µM) | 0.864 ± 0.03 | 1.02 ± 0.11 |
| CN1CC(=O)N2[C@H](c3ccc4c(c3)OCO4)c3[nH]c4ccccc4c3C[C@@H]2C1=O [Tadalafil] (concentration: 25 µM) | 0.922 ± 0.05 | 0.413 ± 0.12 |
| CC(=O)S[C@@H]1CC2=CC(=O)CC[C@]2(C)[C@H]2CC[C@@]3(C)[C@@H](CC[C@@]34CCC(=O)O4)[C@H]12 [Spironolactone] (concentration: 25 µM) | 1.01 ± 0.062 | 0.455 ± 0.032 |
| COc1ccc([C@@H]2Sc3ccccc3N(CCN(C)C)C(=O)[C@@H]2OC(C)=O)cc1 [Diltiazem·HCl] (concentration: 25 µM) | 0.959 ± 0.053 | 0.359 ± 0.13 |
| Cc1cnc(C(=O)NCCc2ccc(S(=O)(=O)NC(=O)NC3CCCCC3)cc2)cn1 [Glipizide] (concentration: 25 µM) | 1.09 ± 0.049 | 0.612 ± 0.11 |
| O=C(O)CCc1nc(-c2ccccc2)c(-c2ccccc2)o1 [Oxaprozin] (concentration: 2.5 µM) | 0.966 ± 0.014 | 1.03 ± 0.013 |
| CC(C)CN(C[C@@H](O)[C@H](Cc1ccccc1)NC(=O)O[C@H]1CO[C@H]2OCC[C@H]21)S(=O)(=O)c1ccc(N)cc1 [Darunavir] (concentration: 25 µM) | 1.01 ± 0.037 | 0.62 ± 0.062 |
| C[C@@H](CN1CC(=O)NC(=O)C1)N1CC(=O)NC(=O)C1 [Dexrazoxane] (concentration: 25 µM) | 0.9682 ± 0.0057 | 0.411 ± 0.11 |
| Nc1ccn(C[C@@H](CO)OCP(=O)(O)O)c(=O)n1 [Cidofovir] (concentration: 25 µM) | 1.13 ± 0.057 | 0.593 ± 0.094 |
| CC1=C(C/C=C(\C)CCC[C@H](C)CCC[C@H](C)CCCC(C)C)C(=O)c2ccccc2C1=O [Phytonadione] (concentration: 25 µM) | 0.986 ± 0.024 | 0.886 ± 0.1 |
| CCCCC[C@H](O)/C=C/[C@H]1[C@H](O)CC(=O)[C@@H]1C/C=C\CCCC(=O)O [Dinoprostone] (concentration: 25 µM) | 0.88 ± 0.019 | 0.399 ± 0.11 |

| SMILES | mean cell size [1] | cell count [2] |
| --- | --- | --- |
| OCCN1CCN(CCCN2c3ccccc3Sc3ccc(C(F)(F)F)cc32)CC1 [Fluphenazine·HCl] (concentration: 2.5 µM) | 1.13 ± 0.017 | 0.701 ± 0.079 |
| C=C1/C(=C\C=C2/CCC[C@]3(C)[C@@H]([C@H](C)CCCC(C)(C)O)CC[C@@H]23)C[C@@H](O)C[C@@H]1O [Calcitriol] (concentration: 25 µM) | 0.8848 ± 0.0063 | 0.893 ± 0.088 |
| CC(C)(C)NC[C@H](O)COc1nsnc1N1CCOCC1 [(S)-Timolol Maleate] (concentration: 25 µM) | 0.963 ± 0.034 | 0.967 ± 0.15 |
| CC(=O)NCCCS(=O)(=O)O [Acamprosate] (concentration: 25 µM) | 1.05 ± 0.062 | 0.933 ± 0.097 |
| C#C[C@]1(O)CC[C@H]2[C@@H]3CCC4=CC(=O)CC[C@@H]4[C@H]3CC[C@@]21CC [Levonorgestrel] (concentration: 25 µM) | 0.941 ± 0.032 | 0.903 ± 0.046 |
| COc1cc2c(cc1OC)C(=O)C(CC1CCN(Cc3ccccc3)CC1)C2 (stereo unspecified) [Donepezil·HCl] (concentration: 25 µM) | 1.032 ± 0.0096 | 0.487 ± 0.13 |
| CCN1CCN(C(=O)N[C@@H](C(=O)N[C@@H]2C(=O)N3[C@@H]2SC(C)(C)[C@@H]3C(=O)O)c2ccccc2)C(=O)C1=O [Piperacillin] (concentration: 25 µM) | 1 ± 0.015 | 0.91 ± 0.068 |
| COc1cc(C(=O)NS(=O)(=O)c2ccccc2C)ccc1Cc1cn(C)c2ccc(NC(=O)OC3CCCC3)cc12 [Zafirlukast] (concentration: 25 µM) | 0.959 ± 0.06 | 0.381 ± 0.062 |
| CCOC(=O)C1=C(COCCN)NC(C)=C(C(=O)OC)C1c1ccccc1Cl (stereo unspecified) [Amlodipine] (concentration: 25 µM) | 1.06 ± 0.053 | 0.268 ± 0.055 |
| CC(=O)O[C@@]12CO[C@@H]1C[C@H](O)[C@@]1(C)C(=O)[C@H](O)C3=C(C)[C@@H](OC(=O)[C@H](O)[C@@H](NC(=O)OC(C)(C)C)c4ccccc4)C[C@@](O)([C@@H](OC(=O)c4ccccc4)[C@H]21)C3(C)C [Docetaxel (Taxotere)] (concentration: 25 nM) | 1.14 ± 0.035 | 0.518 ± 0.052 |
| O=C(N[C@H](CO)[C@H](O)c1ccc([N+](=O)[O-])cc1)C(Cl)Cl [Chloramphenicol] (concentration: 25 µM) | 0.949 ± 0.022 | 0.819 ± 0.078 |
| CCC(=O)O[C@]1(C(=O)CCl)[C@@H](C)C[C@H]2[C@@H]3CCC4=CC(=O)C=C[C@]4(C)[C@@]3(F)[C@@H](O)C[C@@]21C [Clobetasol Propionate] (concentration: 25 µM) | 0.898 ± 0.015 | 0.881 ± 0.18 |
| Cc1ccc(C)c(OCCCC(C)(C)C(=O)O)c1 [Gemfibrozil] (concentration: 25 µM) | 0.956 ± 0.026 | 0.91 ± 0.048 |
| CC(C)OC(=O)CCC/C=C\C[C@@H]1[C@@H](CC[C@@H](O)CCc2ccccc2)[C@H](O)C[C@@H]1O [Latanoprost] (concentration: 25 µM) | 0.981 ± 0.046 | 0.534 ± 0.18 |
| C[C@H](Cn1cnc2c(N)ncnc21)OCP(=O)(O)O [Tenofovir] (concentration: 2.5 µM) | 0.997 ± 0.14 | 0.894 ± 0.016 |
| COc1cc(CNC(=O)CCCC/C=C/C(C)C)ccc1O [Capsaicin] (concentration: 25 µM) | 0.903 ± 0.021 | 0.901 ± 0.08 |
| CO/N=C(\C(=O)N[C@@H]1C(=O)N2C(C(=O)O)=C(COC(N)=O)CS[C@H]12)c1ccco1 [Cefuroxime·Na] (concentration: 25 µM) | 0.994 ± 0.028 | 0.945 ± 0.051 |
| CO[C@@]1(NC(=O)Cc2cccs2)C(=O)N2C(C(=O)O)=C(COC(N)=O)CS[C@@H]21 [Cefoxitin·Na] (concentration: 25 µM) | 0.939 ± 0.031 | 0.89 ± 0.037 |
| Cn1cnc([N+](=O)[O-])c1Sc1ncnc2[nH]cnc12 [Azathioprine] (concentration: 25 µM) | 1.02 ± 0.036 | 0.782 ± 0.088 |
| CN(C)CCC(c1ccc(Cl)cc1)c1ccccn1 (stereo unspecified) [Chlorpheniramine Maleate] (concentration: 25 µM) | 0.961 ± 0.02 | 0.917 ± 0.11 |
| CO[C@H]1C[C@@H]2CC[C@@H](C)[C@@](O)(O2)C(=O)C(=O)N2CCCC[C@H]2C(=O)O[C@H]([C@H](C)C[C@@H]2CC[C@@H](OC(=O)C(C)(CO)CO)[C@H](OC)C2)CC(=O)[C@H](C)/C=C(\C)[C@@H](O)[C@@H](OC)C(=O)[C@H](C)C[C@H](C)/C=C/C=C/C=C/1C [Temsirolimus] (concentration: 25 µM) | 0.686 ± 0.018 | 0.358 ± 0.15 |
| CS(=O)(=O)CCNCc1ccc(-c2ccc3ncnc(Nc4ccc(OCc5cccc(F)c5)c(Cl)c4)c3c2)o1 [Lapatinib Ditosylate] (concentration: 25 µM) | 0.924 ± 0.072 | 0.911 ± 0.14 |
| OCCN1C[C@H](O)[C@@H](O)[C@H](O)[C@H]1CO [Miglitol] (concentration: 25 µM) | 0.994 ± 0.04 | 0.767 ± 0.14 |
| NCCNCCNCCN [Trientine Dihydrochloride] (concentration: 25 µM) | 0.949 ± 0.04 | 1.02 ± 0.14 |
